# Tests used:
# Assay type in all cases: functional
# [1] = target: Solute carrier family 2, facilitated glucose transporter member 1 (Homo sapiens) (UniProt P11166); test: ST_JUDE_LEISH: Cytotoxicity at 2uM final concentration against transgenic Leishmania Mexicana promastigotes LmGLUT1 that are glucose transport deficient and complemented with the human glucose transporter GLUT1. Activity is measured by DNA content using SYBR green in vitro
# [2] = target: Hexose transporter 1 (Plasmodium falciparum) (UniProt O97467); test: ST_JUDE_LEISH: Cytotoxicity at 2uM final concentration against transgenic Leishmania Mexicana promastigotes LmPfHT that are glucose transport deficient and complemented with the Plasmodium falciparum hexose transporter. Activity is measured by DNA content using SYBR green in vitro
# [3] = target: Glucose transporter (Leishmania mexicana) (UniProt O61059); test: ST_JUDE_LEISH: Cytotoxicity at 2uM final concentration against transgenic Leishmania Mexicana promastigotes LmGT2 that are glucose transport deficient and complemented with the L. Mexicana glucose transporter 2. Activity is measured by DNA content using SYBR green in vitro
# Chain of Solute carrier family 2, facilitated glucose transporter member 1 (Homo sapiens) (P11166 whole entry): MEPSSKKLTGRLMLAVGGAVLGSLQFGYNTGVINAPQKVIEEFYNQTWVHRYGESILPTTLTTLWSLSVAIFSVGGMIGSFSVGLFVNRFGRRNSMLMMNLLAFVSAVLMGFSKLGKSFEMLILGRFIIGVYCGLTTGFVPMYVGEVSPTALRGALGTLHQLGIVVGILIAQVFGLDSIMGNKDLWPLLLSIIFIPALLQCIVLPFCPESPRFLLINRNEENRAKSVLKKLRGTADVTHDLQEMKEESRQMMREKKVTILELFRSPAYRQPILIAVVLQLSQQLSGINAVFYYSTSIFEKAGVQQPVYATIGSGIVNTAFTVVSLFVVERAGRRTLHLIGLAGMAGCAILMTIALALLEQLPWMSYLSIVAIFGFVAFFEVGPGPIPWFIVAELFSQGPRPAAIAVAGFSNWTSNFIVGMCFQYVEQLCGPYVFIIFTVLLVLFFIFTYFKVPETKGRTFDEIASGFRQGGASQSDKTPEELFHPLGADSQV
SMILES,inhibition [1],inhibition [2],inhibition [3]
N#Cc1ccc2c(c1)CCN(CCC1CCC(NC(=O)Nc3ccncc3)CC1)C2 (stereo unspecified),5.14%,3.65%,5.01%
O=c1cc(NCCCNCc2cc(C(F)(F)F)ccc2F)[nH]c2ccccc12,0.7%,0.86%,3.1%
COc1cc(OC)c(NC(=O)C2c3ccccc3C(=O)N(CC(C)C)C2c2cccs2)cc1Cl (stereo unspecified),-4.11%,2.33%,5.96%
COc1ccc2nc(N)nc(C)c2c1,4.18%,2.86%,2.78%
COc1ccc2nccc([C@@H](O)CN3CCC(NCc4cc5cccc(OCc6ccccc6)c5[nH]4)CC3)c2c1,1.7%,0.05%,2.01%
O=C(NC1CCN(c2ccnc3cc(Cl)ccc23)C1)c1cccc(F)c1 (stereo unspecified),0.95%,1.46%,1.42%
COc1ccc(-c2csc3nc(C)nc(Cl)c23)cc1OC,-0.82%,0.48%,0.63%
NC1CCN(Cc2ccc(-c3ccc(-c4nc5ccccc5[nH]4)cc3)cc2)C1 (stereo unspecified),12.9%,10.4%,5.07%
Nc1nc(N)c2c(Oc3cccnc3)cccc2n1,0.1%,-1.61%,-0.57%
COc1ccc(NC(=O)Nc2ccc(Nc3nc(C)cc(N4CCCC4)n3)cc2)cc1,4.49%,3.69%,1.68%
COc1ccc2c(NN=Cc3ccccc3Cl)ccnc2c1,3.65%,4.27%,4.32%
CCCOc1c(CCNCCCCNCCc2ccc3ccccc3c2OCCC)ccc2ccccc12,60.8%,13.6%,40.1%
CCN(CC)CCOc1ccc(C(O)(C#CC(O)(c2ccccc2)c2ccc(OCCN(CC)CC)cc2)c2ccccc2)cc1 (stereo unspecified),-1.1%,-2.58%,1.94%
O=C(c1ccc([N+](=O)[O-])o1)N1CCN(c2nc3c(F)cc(F)cc3s2)CC1,21%,6.03%,7.31%
Cc1nc(Nc2ccc(F)cc2)nc(N2CCc3ccccc3C2C)c1CO (stereo unspecified),5.38%,7.38%,1.5%
O=c1c2cccnc2sn1-c1ccccc1,0.94%,0.87%,0.72%
O=C(/C=C/c1ccc(Cl)c(Cl)c1)N1CCC(CN2CCC(Cc3nc4ccccc4[nH]3)CC2)CC1,1.43%,1.29%,3.16%
